AmpC inh detg = AmpC beta-lactamase inhibition with detergent present. AID 485294. 370,000 tested, 0.041% active. Potency, µM (doses to about 114 µM), inactives show at the highest dose activity change, negative = inhibition, most hits filed as inhibitors. P00811. AmpC hydrolysis of nitrocefin, absorbance 480 nm, 0.01% Triton;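 note: potency is the fitted concentration of half-maximal effect; 0% = no-compound wells and -100% = no-enzyme wells; nearly all actives have a fitted effect of over 25% in size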
Target sequence (P00811 whole entry, looked up): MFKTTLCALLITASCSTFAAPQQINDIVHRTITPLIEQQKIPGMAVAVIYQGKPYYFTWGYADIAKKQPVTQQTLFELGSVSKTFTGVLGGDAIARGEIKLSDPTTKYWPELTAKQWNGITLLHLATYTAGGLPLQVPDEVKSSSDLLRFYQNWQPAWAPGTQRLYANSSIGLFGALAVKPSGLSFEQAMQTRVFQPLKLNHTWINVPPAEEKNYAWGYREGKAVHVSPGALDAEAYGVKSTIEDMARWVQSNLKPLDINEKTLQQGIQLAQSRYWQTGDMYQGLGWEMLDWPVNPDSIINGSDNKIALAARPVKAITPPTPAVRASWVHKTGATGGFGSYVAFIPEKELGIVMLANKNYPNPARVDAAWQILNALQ
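AmpC (5.3 nM in the dispensed reagent) in 20 mM phosphate pH 7.0 with 0.01% (detergent screen) or 0.0001% Triton X-100 was preincubated with compounds for 15 min at room temperature. Nitrocefin was then added from an 800 uM solution, and hydrolysis was followed at 480 nm.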
AmpC inh no detg = blocks E. coli AmpC beta-lactamase in detergent-free assay; 330,000 tested, 0.52% active; AmpC nitrocefin hydrolysis, absorbance 480 nm, 0.0001% Triton; P00811; Potency, µM (series often up to 57.1 µM), for inactives: at the top dose activity change, negative = inhibition, usual class: inhibitors;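 note: potency is the fitted concentration of half-maximal effect; plate controls were no compound for no effect and no enzyme for full effect; nearly all actives have a fitted effect of over 20% in size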
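20 mM phosphate pH 7.0 + 0.01% (detergent screen) or 0.0001% Triton X-100; 5.3 nM AmpC reagent; cpd preinc 15 min RT; nitrocefin (800 uM stock) to start; A480 q20 s × 4 min; Activity was normalised to no-enzyme and no-compound control wells.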
SARS PLP yeast = SARS-CoV PLP inhibition in yeast; S. cerevisiae expressing SARS-CoV PLpro, growth rescue; Potency, µM (highest dose often 32.9 µM), for the others: at the top dose activity, positive = growth rescue, actives largely listed as activators; 330,000 tested, 0.19% active; AID 485353; calls by dose curve; note: potency is the fitted concentration of half-maximal effect; 0% is about no effect; nearly all actives have a fitted effect of over 55% in size
Cycloheximide cs = counter-screen hit for Shiga toxin inhibitors, cycloheximide. cell reporter, cycloheximide protein synthesis inhibition counterscreen. 300,000 tested, 12% active. max response, %; in the data active = max response mostly above about 13%, no sharp cut-off; inactive = mostly below about 14%; note: read at 38.3 µM for the half of the compounds with a filed dose; 0% is about no effect
AMA1-RON2 inh = AMA1-RON2 (P. falciparum) interaction inhibition | AlphaScreen AMA1-biotinylated RON2 peptide binding | Potency, µM (series often up to 58.2 µM), without a hit: at the top dose activity change, negative = inhibition, hits mostly inhibitors | 360,000 tested, 0.2% active | AID 720542;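 note: potency is the fitted concentration of half-maximal effect; 0% = vehicle wells and -100% = peptide control; nearly all actives have a fitted effect of over 45% in size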
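AMA1 (3D7) with his tag at 25 nM final met compounds first, then biotinylated RON2 peptide at 25 nM; detection used donor plus acceptor beads, 10 µg/mL apiece, read by AlphaScreen after 30 min at room temperature.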
Shiga toxin inh = blocks Shiga toxin action in Vero cells; Vero cells, Shiga toxin protein synthesis inhibition reporter; inhibition, % at 38.7 µM; 290,000 tested, 9.2% active; in the data active = inhibition mostly above about 28%, no sharp cut-off; inactive = mostly below about 43%; note: 0% is about no effect
Numbers without * were called inactive; u = inconclusive; x = no result given; [ ] = another dose, or the depositor's remark. This excerpt belongs to a sample that is enriched for hits. Unless noted, calls come from the whole dose curve; as a rule, active = well fitted curve in the direction sought with a large enough effect; inconclusive = small, poorly fitted or top-dose-only effect, or another doubt; inactive = no such curve, though single readings can be large; an effect the other way counts as inactive or inconclusive.

SMILES | AmpC inh detg | AmpC inh no detg | SARS PLP yeast | Cycloheximide cs | AMA1-RON2 inh | Shiga toxin inh
CC(C)C1=NN(C(=O)c2ccccc2)C(O)(C(C)(C)C)C1 (stereo not given) | 3% | -2% | 0% | 29* | 84% | 21
Cc1ccc(-c2nnn(CC(=O)N3CCCCC3)n2)cc1 | u | -1% | 0% | 19* | -11% | x
Cc1ccc(NC(=O)CCn2c(=O)c3cccn3c3ccccc32)cc1C | 1% | -37% | -4% | 11 | -2% | 26*
CCc1ccc(NC(=O)c2[nH]c(C)c(C(C)=O)c2C)cc1 | -10% | -17% | -40% | 42* | 9% | 56*
COc1ccc(C(=O)Nc2ccccc2C(=O)O)cc1NC(=O)C(c1ccccc1)c1ccccc1 | -2% | u | -1% | -2 | -9% | -5
O=C(c1ccc(Cl)cc1)N1CCn2c1nc1ccccc12 | u | 0% | 0% | -4 | -5% | 4
CC(C)c1ccc(/C=C2\SC(=S)N(CC(=O)NCCCN3CCOCC3)C2=O)cc1 | 2% | 139% | 1% | 39* | 14% | 46
CC1Oc2ccccc2C=C1/C=N/Nc1ccc(C(=O)O)cc1 (stereo not given) | -10% | -51% | -3% | 33* | -21% | 70*
Nc1ccc(-c2nc3cc([N+](=O)[O-])ccc3o2)cc1 | 0% | -20% | 1% | 106* | -14% | 74*
CCOC(=O)c1nc(N)c(C(=O)OCC)[nH]1 | 4% | -3% | 5% | -4 | 17% | 13
COc1ccc2c(c1)-c1c(ssc1=S)C(C)(C)N2 | u | -31% | -30% | 6 | 30µM* | -4
COc1ccc(C(C#N)N2CCCCCC2)cc1OC (stereo not given) | -9% | -13% | 11% | -2 | -5% | 7
Cc1nn(Cc2ccccc2)c(C)c1/C=N/NC(=O)c1ccncc1 | -8% | 3% | 1% | -2 | 12% | -3
O=C(CN1CCCCC1CO)c1ccc(OC(F)F)cc1 (stereo not given) | 0% | 46% | -6% | -2 | 0% | -3
COc1ccccc1C(=O)N/C(=N/c1nc(C)cc(C)n1)Nc1ccccc1 | 0% | 152% | 1% | 12* | 12% | 16
COc1ccc(NC(=O)c2ccc3c(c2)N(C)CCS3)cc1 | -11% | -35% | -1% | 59* | 2% | 67*
CC(=O)NN1C(=O)/C(=C\c2ccc(Br)o2)SC1=S | -3% | -16% | 18% | -4 | 3% | -8
CCN1CCN(c2ccc(S(=O)(=O)N3CCCCC3)cc2NC(=O)CC(C)c2ccccc2)CC1 (stereo not given) | u | 200% | -4% | x | 18% | x
Cc1cc(=O)oc(C)c1C(=O)OCC(=O)c1ccc(Cl)cc1 | 0% | -8% | -8% | 35* | 12% | 80*
Cc1cccc(OCc2ccc(C(=O)N3CCOCC3)o2)c1 | -3% | 17% | -6% | 5 | -12% | 7
OC(CNCC1(N2CCCCC2)CCCCC1)COc1ccc(Cl)cc1Cl (stereo not given) | -3% | 43% | 0% | -2 | -29% | -3
CCCc1cc(=O)oc2cc(OCC(=O)Nc3ccccn3)ccc12 | 0% | -16% | 3% | 25* | 0% | 67*
CCOc1ccc(N(CC(=O)Nc2ccc(OC)cc2)S(C)(=O)=O)cc1 | -5% | -10% | 1% | 39* | 0% | 53*
Cc1ncoc1C(=O)Nc1cccc(Cl)c1 | -14% | -10% | -10% | 63* | 0% | 100*
CCN(CC)C(=O)C1CCCN(c2ncnc3c2cnn3-c2ccc(Cl)cc2)C1 (stereo not given) | u | 239% | -12% | 23* | -9% | 62*
SMILES | AmpC inh detg | AmpC inh no detg | SARS PLP yeast | Cycloheximide cs | AMA1-RON2 inh | Shiga toxin inh
O=C(Nc1nccs1)c1ccc(Cl)nc1 | -6% | -17% | -4% | 26 | 39% | 23
Cc1cc(C)n2nc(CC(=O)NC3CCCCCCC3)nc2n1 | -10% | -8% | -1% | -3 | -4% | 18
COc1ccccc1CNC(=O)c1ccc(S(=O)(=O)N2CCCC2)cc1 | 1% | 2% | 1% | -1 | 3% | -14
Cc1noc(C)c1NC(=O)N(C)C[C@H]1OCCCC[C@@H](C)Oc2ccc(NC(=O)c3ccccc3)cc2C(=O)N([C@H](C)CO)C[C@@H]1C | x | x | x | x | 6% | x
C/C(=N\O)c1ccc(N2C(=O)C3CC=C(Cl)CC3C2=O)cc1 (stereo not given) | u | -11% | 5% | 37* | 5% | 80*
CCc1nnc(NC(=O)c2nc(S(=O)(=O)Cc3ccc(C)cc3)ncc2Cl)s1 | 25% | -22% | 6% | 57* | 78% | 78*
Cc1ccc(-n2c(=O)cc(N3CCC(C)CC3)[nH]c2=O)cc1 | -14% | -11% | -1% | -2 | 2% | -5
Cc1ccc(NC(=O)c2ccc(Nc3ccccc3F)nc2)cc1 | u | -21% | -8% | 40* | -5% | 15
CNS(=O)(=O)c1cccc(C(=O)OCC(=O)c2ccc3c(c2)OCCO3)c1 | u | 0% | -1% | x | -15% | x
Cc1ccc(C(=O)Nc2cccc(C(=O)N/N=C/c3ccc(O)cc3)c2)cc1 | 2% | -46% | 3% | 28* | -9% | 34
COc1ccc(/C=N/NC(=O)CNC(=O)/C=C/c2ccccc2OC)cc1 | 4% | -40% | 0% | -4 | 4% | -5
CSc1nc(NCC(C)C)c2c3c(sc2n1)CN(C)CC3 | 2% | 20% | 0% | 0 | 28% | -10
O=S(=O)(c1cccs1)N1CCN(S(=O)(=O)c2cccs2)CC1 | u | -5% | 1% | -2 | -5% | 4
CCOC(=O)N1CCN(C(=O)c2nn(-c3cc(OC)cc(OC)c3)c(=O)c3ccccc23)CC1 | 0% | -14% | -5% | 9 | x | -2
COc1ccc(NS(=O)(=O)c2cccc(C(=O)N/N=C/c3ccccc3OC)c2)cc1 | -9% | u | 4% | x | 53% | x
COc1cc(/C=C2\C(=O)NC(=O)N(c3ccc(C)cc3)C2=O)cc(OC)c1O | 0% | -13% | 3% | -5 | 4% | -5
CCn1c2ccccc2c2cc(NC(=O)COc3ccccc3)ccc21 | -7% | 25µM* | 3% | 6 | -4% | -6
O=C(NNc1ccccc1[N+](=O)[O-])Nc1ccc(Cl)c(Cl)c1 | -15% | 25µM* | -19% | 17 | -8% | 16*
FC(F)(F)c1cc(-c2ccco2)nc(NCCc2ccccc2)n1 | -12% | -48% | -9% | 20* | 98% | 78
C/C(CC(C)C)=N\NC(=O)Nc1ccccc1 | -14% | -17% | -5% | 42* | -5% | 42*
CCOc1ccc(C(=O)Nc2cccc(C(=O)O)c2C)cc1Cl | -7% | -5% | 1% | 31* | -10% | 66*
COc1ccc(C2C(CC(=O)O)=C(Nc3ccccc3)C(=O)N2c2ccccc2)cc1 (stereo not given) | -5% | -56% | -1% | 37* | 0% | 132
COCCn1cnnc1SCC(=O)Nc1sccc1C(N)=O | -1% | -23% | -3% | -2 | -5% | -14
O=C(Nc1cnc2ccccc2c1)C1COc2ccccc2O1 (stereo not given) | u | -27% | -1% | 31* | 8% | 80*

From PubChem
